Inconclusive results are not listed. Calls of active or inactive are those of the source. Unless noted, calls follow the shape of the dose curve; as a rule, active = well fitted curve in the direction sought with a large enough effect in the repeat runs; inconclusive = weak or mixed curves; inactive = no such curve, though single readings can be large; an effect the other way counts as inactive or inconclusive.
What was measured:
[1] = qHTS RealTime-Glo MT Cell Viability Assay in HEK293 cells - 0 hour (AID 1224880); also: top concentration of the series differs between compounds; nearly all actives have a fitted effect of over 45% in size
Summary of the method: (§1)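 HEK293 cells mixed with RealTime-Glo reagents (NanoLuc plus cell-permeant prosubstrate) at 600 cells/well, preincubated 5 h at 37 C/5% CO2, then given 23 nL compound in DMSO. Nonlytic luminescence from viable cells was read at 0, 8, 16, 24, 32 and 40 h.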

[2] = A CellTox Green Cytotoxicity Assay to monitor cytotoxicity in HEK293 cells - 32 hour (AID 1224881); also: nearly all actives have a fitted effect of over 40% in size
Summary of the method: (§2)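 HEK293 cells premixed with CellTox Green dye were seeded at 600 cells/well and left 5 h at 37 C/5% CO2 before pin transfer of 23 nL compound in DMSO. Fluorescence from dye bound to dead-cell DNA was read during 40 h treatment.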

[3] = A CellTox Green Cytotoxicity Assay to monitor cytotoxicity in HepG2 cells - 0 hour (AID 1224882); also: nearly all actives have a fitted effect of over 35% in size
Summary of the method: (§3)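 HepG2 cells were seeded together with the CellTox Green dye at 600 cells/well, left 5 h at 37 C/5% CO2, then given compounds in DMSO. Fluorescence from dye bound to dead-cell DNA was read repeatedly over 40 h of treatment at 37 C.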

[4] = A CellTox Green Cytotoxicity Assay to monitor cytotoxicity in HepG2 cells - 32 hour (AID 1224883); also: nearly all actives have a fitted effect of over 50% in size
Summary of the method: as §3

[5] = A CellTox Green Cytotoxicity Assay to monitor cytotoxicity in HEK293 cells - 8 hour (AID 1224884); also: nearly all actives have a fitted effect of over 35% in size
Summary of the method: as §2

[6] = qHTS RealTime-Glo MT Cell Viability Assay in HepG2 cells - 16 hour (AID 1224885); also: nearly all actives have a fitted effect of over 50% in size
Summary of the method: (§4)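 Cell number in HepG2 cultures estimated from NanoLuc luminescence generated by metabolic reduction of a prosubstrate by living cells. The homogeneous, nonlytic format allowed repeated reads at 0, 8, 16, 24, 32 and 40 h of compound exposure.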

[7] = qHTS RealTime-Glo MT Cell Viability Assay in HEK293 cells - 24 hour (AID 1224886); also: top concentration of the series differs between compounds; nearly all actives have a fitted effect of over 50% in size
Summary of the method: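 Homogeneous bioluminescent viability format in HEK293 cells (600 cells/well). Following 5 h at 37 C/5% CO2, 23 nL compound was pintooled; the signal was measured repeatedly during 40 h incubation.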

[8] = qHTS RealTime-Glo MT Cell Viability Assay in HEK293 cells - 8 hour (AID 1224887); also: top concentration of the series differs between compounds; nearly all actives have a fitted effect of over 50% in size
Summary of the method: as §1

[9] = A CellTox Green Cytotoxicity Assay to monitor cytotoxicity in HEK293 cells - 16 hour (AID 1224888); also: nearly all actives have a fitted effect of over 35% in size
Summary of the method: as §2

[10] = qHTS RealTime-Glo MT Cell Viability Assay in HepG2 cells - 0 hour (AID 1224889); also: nearly all actives have a fitted effect of over 50% in size
Summary of the method: as §4

[11] = A CellTox Green Cytotoxicity Assay to monitor cytotoxicity in HepG2 cells - 8 hour (AID 1224890); also: nearly all actives have a fitted effect of over 45% in size
Summary of the method: as §3

[12] = qHTS assay to identify small molecule antagonists of the estrogen receptor alpha (ER-alpha) signaling pathway using the BG1 cell line in the presence of 0.1 nM 17-beta-estradiol - cell viability counter screen (AID 1259241); also: nearly all actives have a fitted effect of over 40% in size
Summary of the method: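 VM7Luc4E2, 4,000 cells/well, phenol red-free medium + 10% charcoal-stripped FBS; 24 hr plating; cpd + 0.1 nM E2 final, 22 hr 37C/5% CO2; CellTiter-Fluor 30 min, fluorescence.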

[13] = qHTS assay to identify small molecule antagonists of the androgen receptor (AR) signaling pathway using the MDA cell line in the presence of 0.5 nM R1881 - cell viability counter screen (AID 1259242); also: nearly all actives have a fitted effect of over 45% in size
Summary of the method: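 MDA-kb2 cells (human breast carcinoma, stably carrying MMTV-luciferase reporter) were exposed to compounds with 0.5 nM R1881 (final) for 16 hr at 37C, 0% CO2; viability then read as live-cell protease fluorescence (CellTiter-Fluor, 30 min) in the same wells.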

[14] = molecular target: Androgen receptor (Homo sapiens) (UniProt P10275); experiment: qHTS assay to identify small molecule antagonists of the androgen receptor (AR) signaling pathway using the MDA cell line in the presence of 0.5 nM R1881 (AID 1259243); also: nearly all actives have a fitted effect of over 50% in size
Chain of Androgen receptor (Homo sapiens) (P10275 whole entry, looked up): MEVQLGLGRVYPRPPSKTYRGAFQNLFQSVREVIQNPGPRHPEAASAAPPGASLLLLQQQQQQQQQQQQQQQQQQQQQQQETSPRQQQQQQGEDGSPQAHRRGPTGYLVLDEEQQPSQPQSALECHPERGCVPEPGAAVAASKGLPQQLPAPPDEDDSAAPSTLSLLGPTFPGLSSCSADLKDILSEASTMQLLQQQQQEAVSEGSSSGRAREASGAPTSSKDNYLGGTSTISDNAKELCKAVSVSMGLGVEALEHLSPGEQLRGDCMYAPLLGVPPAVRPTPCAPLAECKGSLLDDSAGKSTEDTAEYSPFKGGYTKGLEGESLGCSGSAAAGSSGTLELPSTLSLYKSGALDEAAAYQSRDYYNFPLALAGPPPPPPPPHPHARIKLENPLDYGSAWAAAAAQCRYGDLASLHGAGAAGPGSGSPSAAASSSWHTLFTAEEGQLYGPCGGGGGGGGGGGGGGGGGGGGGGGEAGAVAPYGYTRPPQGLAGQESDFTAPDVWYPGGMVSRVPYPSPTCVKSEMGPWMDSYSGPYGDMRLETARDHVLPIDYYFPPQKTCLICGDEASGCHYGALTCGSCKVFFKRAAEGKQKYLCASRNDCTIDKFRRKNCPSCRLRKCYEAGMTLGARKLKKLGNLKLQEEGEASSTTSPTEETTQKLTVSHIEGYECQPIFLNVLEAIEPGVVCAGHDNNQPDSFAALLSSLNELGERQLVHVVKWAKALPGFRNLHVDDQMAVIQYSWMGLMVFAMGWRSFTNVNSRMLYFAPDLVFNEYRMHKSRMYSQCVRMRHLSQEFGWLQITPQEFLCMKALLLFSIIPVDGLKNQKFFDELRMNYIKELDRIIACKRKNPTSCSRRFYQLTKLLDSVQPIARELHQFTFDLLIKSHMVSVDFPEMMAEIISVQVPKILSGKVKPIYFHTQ
Summary of the method: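 MDA-kb2 human breast carcinoma cells carrying an MMTV-luciferase reporter (AR- and GR-responsive) were plated, rested 5 hr at 37C, dosed with compounds, then stimulated with 0.5 nM R1881 (final) for 16 hr; luminescence was read after ONE-Glo.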

[15] = molecular target: Estrogen receptor (Homo sapiens) (UniProt P03372); experiment: qHTS assay to identify small molecule antagonists of the estrogen receptor alpha (ER-alpha) signaling pathway using the BG1 cell line in the presence of 0.1 nM 17-beta-estradiol (AID 1259244); also: nearly all actives have a fitted effect of over 50% in size
Chain of Estrogen receptor (Homo sapiens) (P03372 whole entry, looked up): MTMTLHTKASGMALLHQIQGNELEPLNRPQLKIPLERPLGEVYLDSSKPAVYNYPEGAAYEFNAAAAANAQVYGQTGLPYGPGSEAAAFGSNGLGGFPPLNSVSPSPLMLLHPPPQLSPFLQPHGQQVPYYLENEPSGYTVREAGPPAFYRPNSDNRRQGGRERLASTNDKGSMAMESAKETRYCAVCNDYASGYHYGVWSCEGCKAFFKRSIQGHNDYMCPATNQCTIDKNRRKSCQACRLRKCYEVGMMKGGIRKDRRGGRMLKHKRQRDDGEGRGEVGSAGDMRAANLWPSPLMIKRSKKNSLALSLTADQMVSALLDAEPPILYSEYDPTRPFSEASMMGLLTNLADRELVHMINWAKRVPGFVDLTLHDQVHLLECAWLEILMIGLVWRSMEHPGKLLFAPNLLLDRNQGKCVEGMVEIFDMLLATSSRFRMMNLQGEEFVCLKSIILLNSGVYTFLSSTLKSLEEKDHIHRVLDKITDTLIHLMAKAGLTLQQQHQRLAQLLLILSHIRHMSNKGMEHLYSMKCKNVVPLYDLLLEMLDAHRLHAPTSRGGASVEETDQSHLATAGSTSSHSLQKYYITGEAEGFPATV
Summary of the method: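 VM7Luc4E2 cells (endogenous full-length ER-alpha, stable 4xERE-luciferase) were grown 5 days in phenol red-free medium with charcoal-stripped FBS, then exposed 22 h at 37C to compounds plus 0.1 nM (final) 17beta-estradiol; ONE-Glo luminescence read-out.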

[16] = qHTS assay to identify small molecule HDAC inhibitors (AID 1259364); also: top concentration of the series differs between compounds; nearly all actives have a fitted effect of over 45% in size
Summary of the method: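 Wild-type HCT-116 cells were plated overnight, exposed to compounds for 2 h at 37 °C, then given HDAC-Glo class I/II luminogenic reagent for 30 min at room temperature before luminescence was read.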

[17] = qHTS assay to identify small molecule HDAC inhibitors - cell viability counter screen (AID 1259365)
Summary of the method: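 Luminescence from CellTiter-Glo, developed 30min at room temperature, reports viability of wild-type HCT-116 cells treated 2hr with compounds at 37 C and 5% CO2 after overnight plating.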

[18] = qHTS assay to identify small molecule agonists of the sonic hedgehog signaling (Shh) pathway - cell viability counter screen (AID 1259366); also: nearly all actives have a fitted effect of over 50% in size
Summary of the method: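 Cytotoxicity counter screen run in the same wells as the Shh reporter assay. NIH/3T3 cells carrying a Gli1 response element–driven luciferase were treated with DMSO-dissolved compounds for 24hr, and live-cell protease activity was measured with CellTiter-Fluor.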

[19] = qHTS assay to identify small molecule antagonists of the sonic hedgehog signaling (Shh) pathway - cell viability counter screen (AID 1259367); also: nearly all actives have a fitted effect of over 55% in size
Summary of the method: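 Using CellTiter-Fluor, viability of Gli1-Luc reporter 3T3 cells is read by fluorescence in the wells used for the Shh luciferase assay. Treatment lasts 23 hr with conditioned medium, then reagent 1 hr at 37C.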

[20] = qHTS assay to identify small molecule phospholipidosis (PLD) inducers (AID 1259344; active = well fitted curve in the direction sought with a large enough effect; an effect the other way counts as inactive or inconclusive)
Summary of the method: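 Fluorescent phospholipid staining (LipidTOX Red) measured by automated microscopy in fixed HepG2 cells after 24 h treatment; nuclei counterstained with Hoechst 33342; amiodarone as reference inducer.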

Measured: Potency

O=S(=O)(O)c1ccccc1O
inactive: [1] | [2] | [3] | [4] | [5] | [6] | [7] | [8] | [9] | [10] | [11] | [12] | [13] | [14] | [15] | [16] | [17] | [18] | [19]

C1COCCO1
inactive: [1] | [2] | [3] | [4] | [5] | [6] | [7] | [8] | [9] | [10] | [11] | [12] | [13] | [14] | [16] | [17] | [19]

Nc1nc2c(ncn2CCC(CO)CO)c(=O)[nH]1
inactive: [1] | [2] | [3] | [4] | [5] | [6] | [7] | [8] | [9] | [10] | [11] | [12] | [13] | [15] | [20] | [16] | [17] | [18] | [19]

Cc1c(F)cc2c(=O)c(C(=O)O)cn3c2c1CCC3C (centres undefined)
inactive: [1] | [2] | [3] | [4] | [5] | [6] | [7] | [8] | [9] | [10] | [11] | [12] | [13] | [14] | [15] | [16] | [17] | [18] | [19]

CCN1CCCC(OC(=O)C(c2ccccc2)c2ccccc2)C1 (centres undefined)
inactive: [1] | [2] | [3] | [4] | [5] | [6] | [7] | [8] | [9] | [10] | [11] | [12] | [13] | [15] | [20] | [16] | [17] | [18] | [19]

O=c1[nH]c2ccccc2c(=O)n1CCCl
inactive: [1] | [2] | [3] | [4] | [5] | [6] | [7] | [8] | [9] | [10] | [11] | [12] | [13] | [14] | [16] | [17] | [18] | [19]

COc1ccc2cc(C=O)ccc2c1
inactive: [1] | [2] | [3] | [4] | [5] | [6] | [7] | [8] | [9] | [10] | [11] | [12] | [13] | [15] | [16] | [17] | [18] | [19]
